Our source for the Potency, activity change, negative = inhibition and outcome values is PubChem BioAssay (NCATS).

Inconclusive results are not listed. Unmarked numbers belong to inactive results. The source made the active and inactive calls. Calls follow the shape of the dose curve; as a rule, active = well fitted inhibition curve with a large enough effect; inconclusive = small, poorly fitted or top-dose-only effect; inactive = no such curve, though single readings can be large or run the other way.

In assay [1] the test system is Zika virus NS2B-NS3 protease (unlinked complex). Nature of the assay: Primary screen GU Rhodamine qHTS for Zika virus inhibitors: Unlinked NS2B-NS3 protease assay (AID 1347159). Also: nearly all actives have a fitted effect of over 60% in size. As to conditions: Recombinant ZIKV NS2B-NS3 protease, Rhodamine110 substrate fluorescence; series mostly up to 107 µM. In outline:
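In dose–response format, inhibition of unlinked protease (25 nM) was measured with 1.5 microM bis-peptide Rhodamine110 substrate. Aprotinin served as the intraplate control.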

Assay [2] has as its system Zika virus NS2B-NS3 protease (linked construct). The assay is described as follows: Primary screen NINDS Rhodamine qHTS for Zika virus inhibitors (AID 1347160). Also: nearly all actives have a fitted effect of over 55% in size. Particulars: purified NS2B-NS3 protease, Rhodamine110 substrate fluorescence; series mostly up to 57.1 µM. The gist of the method: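 Each compound, titrated, sat 15 min with 25 nM linked protease before 1.5 microM Rhodamine110 substrate went in. Fluorescence gain over the next 15 min, in pH 8.0 Tris with Tween 20, gave Hill-fitted curves.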
(In qHTS, concentration-response curves come from the screen itself.)
% is scaled to controls: 0 for no effect and ±100 for the full control effect; potency is read from the fitted curve at half-maximal effect.

Take `Cc1cc(C)cc(NC(=O)Cc2ccc(OC(C)(C)C(=O)O)cc2)c1`: the Potency result in assay [1] and in assay [2] was “inactive” each time.

As to `C=CC1(C)CC(OC(=O)C(=C)C(O)COC(C)=O)C(C(=C)C(=O)OC)C(O)C1C(=C)CO` (stereo not given), the Potency result in assay [1] and in assay [2] was “inactive” each time.

Turning to `O=C(O)C[C@H](O)C[C@H](O)/C=C/c1c(C2CC2)nc2ccccc2c1-c1ccc(F)cc1`, the Potency result in assay [1] and in assay [2] was “inactive” in each case.

As for `O=C(/C=C/c1ccc(O)cc1)O[C@H]1[C@@H]2C=CO[C@@H](O[C@@H]3O[C@H](CO)[C@@H](O)[C@H](O)[C@H]3O)[C@@H]2[C@@]2(CO)O[C@@H]12`, the Potency entry in assay [1] and in assay [2] was “inactive” in each case.

As for `CC(=O)OC[C@@]12[C@H](O)C[C@@H](C)[C@]3(C[C@@H](c4ccoc4)OC3=O)[C@H]1C[C@H](O)C[C@]21CO1`, the Potency entry in assay [1] and in assay [2] was “inactive” throughout.

Regarding `C[C@@H]1O[C@@H](O[C@@H]2[C@@H](O)[C@H](O[C@@H]3[C@@H](O)[C@@H](O)[C@H](O[C@H]4[C@H](OC(=O)[C@]56CCC(C)(C)C[C@H]5C5=CCC7[C@@]8(C)C[C@H](O)[C@H](O[C@@H]9O[C@H](C(=O)O)[C@@H](O)[C@H](O)[C@H]9O)[C@@](C)(CO)C8[C@H](O)C[C@@]7(C)[C@]5(C)CC6)OC[C@H](O)[C@@H]4O)O[C@H]3C)OC[C@H]2O)[C@H](O)[C@H](O)[C@H]1O` (stereo not given in full), the activity change, negative = inhibition in assay [1] is 20.7% [at 19.1 µM]. The outcome in assay [2] is “inactive [at 10.7 µM]”.

On to `C=CC1C(O[C@@H]2O[C@H](CO)[C@@H](O)[C@H](O)[C@H]2O)OC=C(C(=O)OC)C1CC(=O)O` (stereo not given in full), for which the Potency result in assay [1] and in assay [2] was “inactive” each time.

With `C/C1=C\C[C@H](O[C@@H]2O[C@H](CO)[C@@H](O)[C@H](O)[C@H]2O)/C(C)=C/[C@H]2OC(=O)[C@H](C)[C@@H]2CC1`, the Potency entry in assay [1] and in assay [2] was “inactive” each time.

Regarding `Cc1cn2c(N)c(Cl)cc(C(=O)NCC3CCN(CC(C)C)CC3)c2n1`, the Potency entry in assay [1] and in assay [2] was “inactive” throughout.

As for `N#CCc1ccc(O)cc1O[C@@H]1O[C@H](CO)[C@@H](O)[C@H](O)[C@H]1O`, the Potency entry in assay [1] and in assay [2] was “inactive” each time.

Consider `CCOC(=O)[C@H](CCc1ccccc1)N[C@@H](C)C(=O)N1C2CCCCC2C[C@H]1C(=O)O` (stereo not given in full), for which the Potency entry in assay [1] and in assay [2] was “inactive” in each case.

Turning to `OC[C@H]1O[C@@H](Oc2ccc3c(c2)OC[C@H]2c4cc5c(cc4O[C@@H]32)OCO5)[C@H](O)[C@@H](O)[C@@H]1O`, the Potency result in assay [1] and in assay [2] was “inactive” each time.

For the compound `C=C[C@](C)(CC/C=C(\C)C(=O)O)O[C@@H]1OC[C@H](O)[C@H](O)[C@H]1O`, the Potency in assay [1] is 25.1 µM (active); in assay [2], 12.6 µM (active).

On to `C=CC1(C)C=C2C(=O)CC3C(C)(C)CCCC3(C(=O)O)C2(O)CC1` (stereo not given), for which the Potency result in assay [1] and in assay [2] was “inactive” each time.

Consider `CC[C@H]1OC(=O)C[C@@H](O)[C@H](C)[C@@H](O[C@@H]2O[C@H](C)[C@@H](O)[C@H](N(C)C)[C@H]2O)[C@@H](CCN2C[C@H](C)C[C@H](C)C2)C[C@@H](C)C(=O)/C=C/C(C)=C/[C@@H]1CO[C@@H]1O[C@H](C)[C@@H](O)[C@@H](OC)[C@H]1OC`, for which the Potency entry in assay [1] and in assay [2] was “inactive” in each case.

For `COC(=O)C1=CO[C@@H](O[C@@H]2O[C@H](CO)[C@@H](O)[C@H](O)[C@H]2O)[C@@H]2[C@@](C)(O)[C@@H](O)C[C@]12O`, the Potency entry in assay [1] and in assay [2] was “inactive” each time.

As to `COC1=CC(=O)O[C@@H](/C=C/c2ccccc2)[C@@H]1O`, the Potency result in assay [1] and in assay [2] was “inactive” in each case.

For `Cc1cc(N2CCCCC2)nc2ccccc12`, the Potency entry in assay [1] and in assay [2] was “inactive” each time.

With `COC(=O)C1=CO[C@@H](O[C@@H]2O[C@H](CO)[C@@H](O)[C@H](O)[C@H]2O)[C@@H]2[C@@H](C(=O)OC)[C@@H](O)C(O)[C@H]12` (stereo not given in full), the Potency result in assay [1] and in assay [2] was “inactive” in each case.

For `CN(NC(=O)CC(=O)NN(C)C(=S)c1ccccc1)C(=S)c1ccccc1`, the Potency entry in assay [1] and in assay [2] was “inactive” each time.

Regarding `COc1cc(/C=C/C(=O)OC2[C@H](O)CC(O)(C(=O)O)C[C@H]2O)ccc1O` (stereo not given in full), the Potency entry in assay [1] and in assay [2] was “inactive” each time.

Regarding `CC(C)(O)C1=CCC23COC(C2)C(O)(C(=O)O)CCC13` (stereo not given), the Potency result in assay [1] and in assay [2] was “inactive” in each case.

In the case of `CC(=O)O[C@@H]1[C@H](O[C@@H]2OC[C@](O)(CO)[C@H]2O)[C@@H](O[C@@H]2O[C@@H](C)[C@H](O)[C@@H](O)[C@H]2O)[C@H](OC(=O)[C@]23CCC(C)(C)C[C@H]2C2=CCC4[C@@]5(C)C[C@H](O)[C@H](O[C@@H]6O[C@H](C(=O)O)[C@@H](O)[C@H](O)[C@H]6O)[C@@](C)(C(=O)O)C5CC[C@@]4(C)[C@]2(C)CC3)O[C@@H]1C` (stereo not given in full), the Potency entry in assay [1] and in assay [2] was “inactive” in each case.

With `OCC1OC(Oc2cc(O)c3c(c2)OC(c2ccc(O)cc2)C(O)C3)C(O)C1O` (stereo not given), the Potency entry in assay [1] and in assay [2] was “inactive” throughout.

`COc1ncc(-c2ccc3c(Nc4cc(Oc5cc(F)cc(F)c5)cc(C(=O)O)c4)c(S(=O)(=O)NC4CC4)cnc3c2)c(OC)n1`: the Potency was 8.91 µM (active) in assay [1] and 14.1 µM (active) in assay [2].

On to `CC1(C)CC2C3=CCC4C5(C)CCC(OC6OC(C(=O)O)C(O)C(O)C6OC6OC(CO)C(O)C(O)C6OC6OC(CO)C(O)C(O)C6O)C(C)(CO)C5CCC4(C)C3(C)CCC2(C)C(OC2OCC(O)C(OC3OC(CO)C(O)C(O)C3O)C2O)C1O` (stereo not given), for which the activity change, negative = inhibition in assay [1] was 8.97% [at 19.1 µM]; in assay [2], -17% [at 10.7 µM].

On to `CC(C)=CCCC1(C)Oc2cc3c(c4c2C2C(O4)C(C)(O)CCC21)CN(C(CCC(=O)O)C(=O)O)C3=O` (stereo not given), for which the Potency entry in assay [1] and in assay [2] was “inactive” throughout.

Turning to `Nc1ncnc2c1ncn2[C@H]1CCCO1`, the Potency result in assay [1] and in assay [2] was “inactive” in each case.

Take `Cc1cccc(-c2[nH]c(CNc3ccccc3F)nc2-c2ccc3ncnn3c2)n1`: the Potency result in assay [1] and in assay [2] was “inactive” throughout.

In the case of `CC(C)(C)NCc1cc(Nc2ccnc3cc(Cl)ccc23)c2c(c1O)CCCC2`, in assay [1], the activity change, negative = inhibition was 0% [at 1.28 µM]. Moreover, the outcome in assay [2] was “inactive [at 0.684 µM]”.
